Drawing on ChEMBL document CHEMBL2218924, “A broad activity screen in support of a chemogenomic map for kinase signalling research and drug discovery” (Biochem J, 2013), this text covers residual activity for 26 molecules.

Usually residual activity stands for the signal under treatment as a percentage of the control signal.

The target in assay [1] is T1, Serine/threonine-protein kinase BRSK1 (Homo sapiens) (UniProt Q8TDC3).
T1 sequence (whole entry): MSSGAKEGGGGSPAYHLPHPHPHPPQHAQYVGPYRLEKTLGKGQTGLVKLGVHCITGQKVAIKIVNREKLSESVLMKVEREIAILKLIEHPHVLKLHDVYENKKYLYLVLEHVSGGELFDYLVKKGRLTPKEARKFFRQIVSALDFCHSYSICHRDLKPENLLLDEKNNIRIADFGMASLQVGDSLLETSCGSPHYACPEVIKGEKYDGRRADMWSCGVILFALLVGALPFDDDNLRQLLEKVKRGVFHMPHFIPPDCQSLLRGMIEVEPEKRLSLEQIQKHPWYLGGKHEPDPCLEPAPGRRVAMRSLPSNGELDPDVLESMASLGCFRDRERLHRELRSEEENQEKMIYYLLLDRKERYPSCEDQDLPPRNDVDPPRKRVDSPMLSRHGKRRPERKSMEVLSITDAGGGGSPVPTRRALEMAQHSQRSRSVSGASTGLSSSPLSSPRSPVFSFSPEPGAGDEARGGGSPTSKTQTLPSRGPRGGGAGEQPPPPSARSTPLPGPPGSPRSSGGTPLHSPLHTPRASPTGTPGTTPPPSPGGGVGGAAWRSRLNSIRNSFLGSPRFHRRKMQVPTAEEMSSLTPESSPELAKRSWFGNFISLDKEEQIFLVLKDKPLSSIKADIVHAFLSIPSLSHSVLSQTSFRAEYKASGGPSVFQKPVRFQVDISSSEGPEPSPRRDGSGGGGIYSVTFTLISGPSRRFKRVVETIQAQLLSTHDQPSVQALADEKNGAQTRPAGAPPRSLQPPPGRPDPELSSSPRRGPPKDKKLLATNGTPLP
The following applies: at 1 µM.

Assay [2] concerns the target T1, Serine/threonine-protein kinase BRSK1 (Homo sapiens). The settings on record: at 10 µM.
Assay [3] addresses T2, Serine/threonine-protein kinase BRSK2 (Homo sapiens) (UniProt Q8IWQ3).
T2 sequence (whole entry): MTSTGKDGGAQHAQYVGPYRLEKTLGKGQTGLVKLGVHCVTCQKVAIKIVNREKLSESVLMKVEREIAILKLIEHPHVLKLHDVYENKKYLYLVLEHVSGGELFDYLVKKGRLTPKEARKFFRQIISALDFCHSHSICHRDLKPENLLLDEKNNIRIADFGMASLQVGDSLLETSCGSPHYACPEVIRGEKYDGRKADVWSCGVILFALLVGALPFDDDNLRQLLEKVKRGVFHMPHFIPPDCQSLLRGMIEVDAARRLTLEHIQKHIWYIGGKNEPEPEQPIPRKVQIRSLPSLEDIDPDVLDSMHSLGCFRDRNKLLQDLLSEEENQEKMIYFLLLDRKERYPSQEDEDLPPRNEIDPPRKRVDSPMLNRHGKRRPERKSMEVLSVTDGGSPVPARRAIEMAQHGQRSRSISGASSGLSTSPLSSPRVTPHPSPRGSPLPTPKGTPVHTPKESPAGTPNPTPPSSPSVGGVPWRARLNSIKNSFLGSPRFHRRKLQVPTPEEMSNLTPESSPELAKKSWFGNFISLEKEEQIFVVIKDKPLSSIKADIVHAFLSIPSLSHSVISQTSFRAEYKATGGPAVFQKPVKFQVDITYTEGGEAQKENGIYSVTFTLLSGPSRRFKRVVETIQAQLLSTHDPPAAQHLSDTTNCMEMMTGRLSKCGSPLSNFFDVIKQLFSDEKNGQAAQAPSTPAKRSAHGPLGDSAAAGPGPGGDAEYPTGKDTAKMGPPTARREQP
The settings on record: at 1 µM.

The target in assay [4] is T2, Serine/threonine-protein kinase BRSK2 (Homo sapiens). The following applies: at 10 µM.
For assay [5], the target named is T3, Cyclin-dependent kinase 2/cyclin A (Homo sapiens) (UniProt P24941+P20248+P78396). The settings on record: at 1 µM.
In assay [6] the target is T3, Cyclin-dependent kinase 2/cyclin A (Homo sapiens). The settings on record: at 10 µM.
Assay [7] concerns the target T4, Cyclin-dependent kinase 2/cyclin E (Homo sapiens) (UniProt P24864+P24941+O96020). The settings on record: at 1 µM.
In assay [8] the target is T4, Cyclin-dependent kinase 2/cyclin E (Homo sapiens). The following applies: at 10 µM.
In assay [9] the target is T5, Cyclin-dependent kinase 1/cyclin B1 (Homo sapiens) (UniProt P06493+P14635). The settings on record: at 1 µM.
Assay [10] addresses T5, Cyclin-dependent kinase 1/cyclin B1 (Homo sapiens). The following applies: at 10 µM.

T5 sequence (P06493 whole entry, looked up): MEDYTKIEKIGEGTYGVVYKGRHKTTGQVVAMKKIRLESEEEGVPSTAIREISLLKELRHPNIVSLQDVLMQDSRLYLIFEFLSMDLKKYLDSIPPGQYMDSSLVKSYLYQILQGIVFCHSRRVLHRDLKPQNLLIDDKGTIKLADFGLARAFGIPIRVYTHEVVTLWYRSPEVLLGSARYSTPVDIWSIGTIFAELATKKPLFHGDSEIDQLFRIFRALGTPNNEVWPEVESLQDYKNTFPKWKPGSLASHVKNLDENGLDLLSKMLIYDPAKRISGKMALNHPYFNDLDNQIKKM
T5 sequence (P14635 whole entry, looked up): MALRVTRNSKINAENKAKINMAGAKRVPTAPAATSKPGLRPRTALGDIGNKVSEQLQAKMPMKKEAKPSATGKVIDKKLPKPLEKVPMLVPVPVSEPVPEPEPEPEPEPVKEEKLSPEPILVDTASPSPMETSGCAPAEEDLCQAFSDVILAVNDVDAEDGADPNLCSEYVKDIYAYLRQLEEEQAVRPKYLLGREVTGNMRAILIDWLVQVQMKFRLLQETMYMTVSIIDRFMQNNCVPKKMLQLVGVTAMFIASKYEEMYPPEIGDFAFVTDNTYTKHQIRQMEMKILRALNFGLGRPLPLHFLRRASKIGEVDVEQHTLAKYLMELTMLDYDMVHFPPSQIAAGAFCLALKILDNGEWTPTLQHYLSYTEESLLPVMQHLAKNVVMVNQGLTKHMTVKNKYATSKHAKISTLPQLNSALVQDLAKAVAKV

Regarding `NC(=O)c1ccc(-c2nc(-c3ccc4c(c3)OCCO4)c(-c3ccccn3)[nH]2)cc1`, the residual activity in assay [1] turned out to be 99%; in [2], 77%; in [3], 119%; in [4], 97%; in [5], 96%; in assay [6] it was 85%. Moreover, the residual activity in assay [7] turned out to be 92%; in assay [8], 87%.
On to `Nc1nc(Nc2ccc(S(N)(=O)=O)cc2)nn1C(=O)c1c(F)cccc1F`, for which the residual activity in assay [1] came out at 55%; in assay [2], 12%; in assay [3] it was 40%; in [4], 15%; in [9], 1%; in [10], 0%. Besides, the residual activity was -1% in assay [5], 1% in assay [6], 2% in assay [7] and -1% in assay [8].
In the case of `COc1ccc(Cl)cc1NC(=O)Nc1cc(C)nc2ccccc12`, the residual activity is 60% in assay [1]; 64% in assay [2]; 77% in [3]; 100% in assay [4]; 88% in [6].
Consider `Oc1cccc(-c2nc(N3CCOCC3)c3oc4ncccc4c3n2)c1`, for which the residual activity in assay [1] is 95%; in assay [2], 84%; in assay [3] it was 96%; in assay [4] it was 100%; in [5] it was 129%; in [6], 93%.
`Cc1cc(C)c(/C=C2\C(=O)Nc3ccccc32)[nH]1`: the residual activity was 75% in [1], 57% in assay [2], 100% in assay [3] and 48% in assay [4].
With `CC(C)[C@H](CO)Nc1nc(Nc2cc(N)cc(Cl)c2)c2ncn(C(C)C)c2n1`, the results for the residual activity in assay [1] and in assay [2] were 91% and 75%, respectively.
`CC(C)N(CCC(=O)c1ccc2ccccc2c1)Cc1ccccc1`: the residual activity in assay [1] worked out at 87%.
For the molecule `O=C(NC(NC(=S)Nc1ccc(F)c([N+](=O)[O-])c1)C(Cl)(Cl)Cl)C(c1ccccc1)c1ccccc1` (configuration not stated), the residual activity in assay [1] was 91%; in [2] it was 63%; in assay [3] it was 93%; in assay [4], 73%; in assay [6], 96%; in assay [7], 90%. Moreover, the residual activity in assay [8] was 77%.
`O=c1cc(N2CCOCC2)oc2c1ccc1ccccc12`: the residual activity is 91% in [1]; 96% in assay [2]; 102% in assay [3]; 108% in assay [4]; 106% in [9]; 91% in [10]. In addition, the residual activity came to 87% in assay [6], 95% in [7] and 97% in assay [8].
In the case of `CC(C)c1nn(-c2c(Cl)cccc2Cl)c2nc(Cc3ccc(OCCO)cc3)[nH]c(=O)c12`, the residual activity in assay [1] was found to be 70%; in assay [2] it was 78%; in [4] it was 93%; in assay [9] it was 3%; in assay [10], 0%; in [5] it was 0%. The residual activity was 0% in assay [6], -1% in [7] and -3% in assay [8].
As for `Nc1ncnc2c1cnn2-c1ccccc1`, the residual activity in [1] is 23%; in assay [2], 23%; in [3], 97%; in assay [4] it was 54%; in [5] it was 125%; in assay [6] it was 94%. In addition, the residual activity in [7] turned out to be 98%.
For the molecule `CC(C)(C)c1nc2c3ccc(F)cc3c3c(=O)[nH]ccc3c2[nH]1`, the residual activity in assay [1] came out at 32%; in assay [2] it was 7%; in assay [3], 13%; in assay [4], 4%.
On to `Nc1ncnc2[nH]nc(Nc3ccc(F)cc3)c12`, for which the residual activity in [1] was found to be 74%; in assay [2] it was 18%; in assay [3] it was 65%; in assay [4], 12%; in assay [10] it was 21%; in [6], 49%. Also, the values for the residual activity in assay [7] and in assay [8] were 91% and 59%, respectively.
As for `O=C(CCCc1ccc(-c2ccccc2F)cc1)Nc1ccc(O)cc1`, the residual activity came out at 102% in assay [1]; 83% in [2]; 107% in [3]; 105% in assay [4]; 96% in assay [5]; 98% in [6]. Besides, the residual activity in assay [7] came to 101%; in assay [8], 92%.
Take `NC(=O)Nc1sc(-c2ccc(F)cc2)cc1C(N)=O`: the residual activity in [1] worked out at 55%; in assay [2] it was 15%; in assay [3], 83%; in assay [4], 18%; in assay [9], 100%; in assay [10], 57%. The residual activity in [5] came out at 59%; in [6], 21%; in [7], 79%; in [8] it was 26%.
For the molecule `Cn1c2ccccc2c2c3c(c4c5ccccc5n(CCC#N)c4c21)CNC3=O`, the residual activity in assay [1] was 6%; in [2] it was 6%; in assay [3], 7%; in assay [4] it was 6%; in [9], 20%; in [10], 18%. In addition, the residual activity is 22% in assay [5], 17% in assay [6], 7% in assay [7] and 12% in assay [8].
In the case of `N#C/C(=C1/Nc2ccccc2S1)c1ccnc(NCCc2cccnc2)n1`, the residual activity was 80% in assay [1]; 45% in [2]; 96% in assay [3]; 29% in assay [4]; 81% in assay [5]; 33% in [6].
With `O=c1cc(N2CCNCC2)oc2c(-c3ccccc3)cccc12`, the residual activity in assay [1] is 70%; in assay [2] it was 74%; in assay [3] it was 98%; in assay [4] it was 95%; in assay [9], 104%; in [10], 102%. Further, the residual activity in [5] worked out at 125%; in assay [6], 87%; in assay [8], 103%.
For `O=C1Nc2ccc(Cl)cc2/C1=C/c1cc(Cl)c(O)c(Cl)c1`, the residual activity is 40% in assay [1]; 29% in assay [2]; 86% in assay [3]; 47% in [4]; 95% in assay [9]; 97% in [10]. Besides, the residual activity in assay [5] is 118%; in [6] it was 79%; in [7], 95%; in assay [8], 97%.
As for `O=C(c1cc2cc(O)ccc2[nH]1)c1cc2cc(O)ccc2[nH]1`, the residual activity in assay [1] turned out to be 5%; in [2] it was 7%; in assay [3] it was 37%; in assay [4] it was 6%; in assay [9], 60%; in assay [10] it was 15%. The residual activity in [5] stood at 78%; in [6], 9%; in assay [7], 50%; in [8], 13%.
On to `O=C(O)/C=C/c1cc(Br)c(Br)c(Br)c1Br`, for which the residual activity was 103% in [1]; 49% in [2]; 91% in assay [3]; 45% in [4]; 109% in [9]; 56% in assay [10]. Besides, the results for the residual activity in [6], in assay [7] and in [8] were 67%, 100% and 91%, respectively.
Consider `CCN(CC)CCNC(=O)c1c(C)[nH]c(/C=C2\C(=O)Nc3ccc(Cl)cc32)c1C`, for which the residual activity was 6% in assay [1]; 9% in assay [2]; 29% in assay [3]; 10% in assay [4]; 57% in [10]; 134% in [5]. The residual activity was 69% in [6], 98% in assay [7] and 65% in assay [8].
For the molecule `O=C1C(Cl)=C(N2C(=O)CCC2=O)C(=O)c2ccccc21`, the residual activity amounted to 82% in assay [1]; 79% in [2]; 118% in [3]; 92% in [4]; 86% in assay [5]; 89% in [6]. Besides, the residual activity is 95% in [7] and 98% in assay [8].
On to `O=C1NC(=O)c2c1c1c3ccccc3[nH]c1n1cncc21`, for which the residual activity stood at 32% in assay [1]; 25% in [2]; 23% in assay [3]; 17% in assay [4]; 83% in [9]; 53% in assay [10]. Further, the residual activity in assay [5] came out at 64%; in assay [6], 61%; in assay [7], 58%; in [8], 35%.
As for `CN(C)S(=O)(=O)c1ccc2c(c1)/C(=C/c1cc3c([nH]1)CCCC3)C(=O)N2`, the residual activity in assay [1] turned out to be 97%; in assay [2], 75%; in [3] it was 40%; in assay [4], 50%; in assay [9] it was 88%; in [10] it was 95%. For the same molecule, the residual activity in assay [5] turned out to be 87%; in [6] it was 77%; in assay [7], 96%; in assay [8] it was 97%.
Turning to `COc1ccc2c(c1)c(C1=C(c3c[nH]c4ccccc34)C(=O)NC1=O)cn2CCCN(C)C`, the residual activity was determined as 41% in [1]; 48% in [2]; 67% in assay [3]; 31% in [4]; 104% in assay [9]; 112% in assay [5]. Moreover, the residual activity in assay [6] was 70%; in [7], 100%.
